INS-1E GSIS act: primary screen for activators of insulin secretion dependent on glucose, INS-1E cells, GLuc reporter luminescence | 370,000 compounds, 0.61% hits | activation, % at 16.6 µM | INS-1E GLuc reporter insulin secretion, 2-3 h;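 active = lowest replicate activation of at least 40%, so every replicate reaches that level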;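 note: 0% = median of neutral control wells and 100% = median of IBMX positive control wells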
F508del corr: correctors of CFTR F508del function in bronchial epithelial cells; CFBE cells, YFP halide quenching; stimulated with forskolin plus potentiator P3; % fluorescence drop versus neutral controls; activity (quench increase), % at 7.58 µM; 350,000 compounds, 0.36% hits; AID 720511;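 active = mean added fluorescence quench of at least 8% versus neutral control, with both replicates also reaching 8%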;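 note: cells transiently co-express mutant CFTR-F508del with the halide-sensitive YFP; corrector assay measuring rescue of mutant channel to the surface after 24 h compound exposure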
PGC1a acetyl inh: PGC1a acetylation modulation, inhibitor mode; 350,000 compounds, 0.17% hits; inhibition, % at 15.6 µM; AID 651687; U2OS PGC1a acetylation, AlphaScreen anti-acetyl-lysine; with virally co-expressed GCN5 acetyltransferase;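 active = every replicate shows inhibition of at least 40%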;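 note: 0% = neutral control wells and 100% = positive control wells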
EWS-Fli inh: inhibitors of EWS/Fli oncoprotein transcriptional activity; 350,000 compounds, 0.67% hits; inhibition, % at 12.6 µM; AID 651661; A673 NR0B1-luciferase reporter, viability-normalised;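 active = mean inhibition of at least 50% after viability correction, with every replicate also passing that limit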;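 note: firefly luciferase signal divided by Alamar Blue viability fluorescence both relative to DMSO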
PAX8 inh HTS: PAX8 transcriptional activity inhibition | RMG-I TPO-luciferase reporter, SteadyGlo, 24 h | inhibition, % at 12.6 µM | 360,000 compounds, 1.2% hits | AID 652154;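 active = mean replicate inhibition at least 60% with every replicate also reaching 60%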;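 note: luciferase light reporting Pax8 driven TPO promoter activity; plate controls were median of neutral control wells for no effect and mitoxantrone controls for full effect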
HIV Env fusion: blocks HIV Env-driven cell-cell fusion; HeLa-JRFL Env/CEM21 cell fusion, luciferase; inhibition, % at 12.3 µM; 360,000 compounds, 1.1% hits; AID 651610;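 active = mean replicate inhibition score of at least 50 and every replicate individually at or above 50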;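 note: 0% = plate neutral controls and 100% = maraviroc near 300 nM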
Active calls of the source: *; ? = inconclusive; . = not tested or not shown; [ ] = remark or other dose. Sampled rows, rich in hits. Any-hit rate of the full collection: about 2.7%.

SMILES	INS-1E GSIS act	F508del corr	PGC1a acetyl inh	EWS-Fli inh	PAX8 inh HTS	HIV Env fusion
COc1ccc(CNCCC(c2ccc(OC(C)C)cc2)C(C)C)cc1OC (configuration not stated)	-20	.	3	.	.	77*
CN1C(=O)c2cc(NC(=O)C3CCCCC3)ccc2OC[C@H]2O[C@@H](CC(=O)NCc3ccccc3F)CC[C@@H]21	0	-1	-3	8	-3	9[16.7 µM]
CCC(=O)N1c2ccc(S(=O)(=O)CCC(=O)N3CCn4c3nc3ccccc34)cc2CC1C (configuration not stated)	.	.	-7	.	106*	16
CCCC#Cc1cnc2c(c1)C(=O)N([C@H](C)CO)C[C@H](C)[C@H](CN(C)Cc1ccc(C(=O)O)cc1)O2	2	3	11	-9	.	-12[16.7 µM]
Cc1cccc(S(=O)(=O)N2CC[C@@H]3[C@H](CO)Nc4ccc(C5=CCCCC5)cc4[C@@H]32)c1	4	1	-1	5	83*	.
CC(=O)Nc1ccc(S(=O)(=O)Nc2ccc3c(c2)n(C)c(=O)n3C)c(C)c1	98*	0	-4	20	1	-36
C=CC(=O)Nc1cccc(Oc2ccnc(Nc3ccc(N4CCN(C)CC4)cc3)n2)c1	-14	1	?	5	74*	?
COc1ccc([C@H]2C/C=C\C[C@H](c3cccc(Cl)c3)NC(=O)[C@@H](c3ccccc3)CC(=O)N2)c(OC)c1	10	.	.	.	.	.
C=CCC[C@@H](Cc1ccc(F)cc1)C(=O)OC[C@@H](NC(=O)[C@H](CC=C)CC(=O)NCCO)C(C)(C)C	-14	0	-13	-3	-1	102*
O=C(COc1ccc2c(c1)OCO2)Nc1ccc2c(c1)oc1ccccc12	81*	.	7	.	.	.
CCOC(=O)Nc1nc2ccc(Cn3cccc3)cc2[nH]1	3	2	.	51*	.	-324
CCOC(=O)c1oc2cc(O)cc(C)c2c1C	40*	-4	1	-25	-93	.
O=C1C=C(c2ccc3ncccc3c2)C[C@@H](c2ccc(F)cc2)C1	.	.	-28	.	.	.
Cc1noc(C)c1NC(=O)Nc1cccc2c1O[C@@H](CN(C)Cc1ccc(-c3ccccc3)cc1)[C@H](C)CN([C@@H](C)CO)C2=O	-9	0	3	1	23	.
C[C@@H]1CCCCO[C@H](CN(C)CC2CCCCC2)[C@H](C)CN([C@H](C)CO)C(=O)c2cc(NC(=O)Nc3cccc4ccccc34)ccc2O1	-19	-2	-17	87*	5	14[16.7 µM]
C=CCN1C(=O)[C@@]2(O[C@@H](CCO)[C@H]([Si](C)(C)c3ccc(OC)cc3)[C@H]2C)c2ccccc21	.	8	-15	19	66*	44[16.7 µM]
Cn1c(=O)[nH]c(=O)c2c1nc(NC1CCCC1)n2Cc1ccccc1	46*	5	2	-1	16	-5
COc1ccc(C(O)(C2CCCCC2)C(CN2CCOCC2)c2ccccc2)cc1 (configuration not stated)	-40	-2	.	12	8	74*
Nc1cc(-c2ccccc2)nn1S(=O)(=O)c1ccc(F)cc1	8	4	0	15	18	79*
COc1ccc(C[C@@H]2CCn3cc(nn3)COCCCNC2=O)cc1	22	.	.	.	.	.
O=C(NCC(F)(F)F)[C@H]1[C@H](CO)[C@H]2Cn3c(ccc(-c4cccnc4)c3=O)[C@@H]1N2Cc1ccccc1	-5	.	.	1	.	.
COc1ccc(S(=O)(=O)Nc2ccc3c(c2)OCO3)cc1OC	43*	.	-3	.	.	-26
COc1ccc(S(=O)(=O)Nc2ccc3c(c2)C(=O)N([C@H](C)CO)C[C@H](C)[C@H](CN(C)C(=O)Nc2ccc(C(F)(F)F)cc2)OCCCC[C@H](C)O3)cc1	-6	1	0	9	35	17[16.7 µM]
COCC(=O)N1CC2(C1)CN(Cc1cccc(OC)c1)[C@H](CO)c1c2c2ccc(OC)cc2n1C	-6	0	-5	-2	.	.
CCCNC(=O)C[C@H]1C[C@@H]2c3cc(NC(=O)CN(C)C)ccc3O[C@@H]2[C@H](CO)O1	0	-2	0	-4	-5	24[16.7 µM]
SMILES	INS-1E GSIS act	F508del corr	PGC1a acetyl inh	EWS-Fli inh	PAX8 inh HTS	HIV Env fusion
Cc1ccc(Oc2nc3c(c(=O)n(Cc4ccccc4F)c(=O)n3C)n2C)cc1	-17	.	.	.	.	56*
CC(=O)c1ccc2c(c1)N(Cc1ccccc1)C(=O)C(C)S2 (configuration not stated)	50*	-4	-10	0	-15	-17
COc1ccccc1NC(=O)CSc1nnc(Cc2cccs2)n1C	9	2	.	-4	.	5
CO[C@H]1CN(C)C(=O)c2ccc(NC(=O)C3CCC3)cc2OC[C@@H](C)N(CC2CCCCC2)C[C@@H]1C	-39	2	-21	13	29	58*[16.7 µM]
O=C(C[C@H]1C=C[C@@H](NC(=O)Nc2ccccc2F)[C@H](CO)O1)NCc1ccc(F)cc1	7	1	-3	1	4	3[16.7 µM]
COc1c(C(=O)Nc2ccc(Br)cn2)ccc2ccccc12	10	3	.	-127	-171	-118
O=[N+]([O-])c1ccc(Sc2nnnn2-c2ccccc2)nc1	-3	-9	.	19	78*	-62
CCOC(=O)C(=Cc1ccc(N(C)C)cc1)C(=O)c1ccccc1	-2	-1	.	-19	-10	-14
COc1ccc(C(=O)/C=C/C(=O)N(CC(=O)NC2CCCCC2)Cc2ccccc2)c(O)c1	-6	-5	7	83*	?	-102
Cc1noc(C)c1NC(=O)N(C)C[C@H]1Oc2c(NS(=O)(=O)c3ccccc3)cccc2C(=O)N([C@@H](C)CO)C[C@@H]1C	3	0	0	-2	-10	17[16.7 µM]
COc1ccccc1-c1cn(CC[C@@H]2CC[C@H](NC(=O)C3CC3)[C@@H](CO)O2)nn1	12	0	3	-6	8	-4[16.7 µM]
CCn1c(Oc2ccccc2F)nc2c1c(=O)n(C)c(=O)n2C	9	-3	?	-3	-4	58*
O=C(N/N=C/c1ccccn1)c1cc(-c2ccc(Br)cc2)nc2ccccc12	-5	-12	17	17	66*	-7
Nc1c(N(CCC2=CCCCC2)C(=O)COc2ccc(F)cc2Cl)c(=O)[nH]c(=O)n1Cc1ccccc1	-45	-3	19	58*	9	.
COc1ccc(S(=O)(=O)N(C)C[C@@H]2OCCCC[C@@H](C)Oc3ccc(NC(=O)C4CCCCC4)cc3C(=O)N([C@@H](C)CO)C[C@H]2C)cc1	-10	2	-9	-1	8	-5[16.7 µM]
CCOC(=O)c1nc(NCc2cccnc2)c2ccccc2n1	46*	.	.	.	.	-12
CCCNC(=O)N(C)C[C@@H]1Oc2cc(C#C[C@H](C)O)ccc2S(=O)(=O)N([C@@H](C)CO)C[C@@H]1C	-2	-1	-26	-5	.	-10[16.7 µM]
COc1ccc(NC(=O)Nc2cccc3c2O[C@@H](CN(C)C)[C@@H](C)CN([C@@H](C)CO)C3=O)cc1	5	1	4	-12	3	.
